What all share (test): NCI-60 one-dose screen, 48 h (100 = growth as untreated, 0 = no growth, -100 = all killed)
Common to all, as to details: 10 µM unless noted

Assay [1] deals with DU-145 prostate.
The subject of assay [2] is K-562 leukemia.
Assay [3] relates to MALME-3M melanoma.
In assay [4] the test system is MDA-MB-231 breast.
Assay [5] deals with RXF 393 renal.
Assay [6] concerns SF-268 CNS.
Assay [7] concerns SF-295 CNS.
The test system of assay [8] is SF-539 CNS.
In assay [9] the test system is UACC-257 melanoma.
Assay [10] concerns M14 melanoma.
Assay [11] has as its system HCT-15 colon.
For assay [12], the system named is HT29 colon.
Assay [13] deals with SNB-75 CNS.
For assay [14], the system named is SNB-19 CNS.
The test system of assay [15] is U251 CNS.
Assay [16] concerns PC-3 prostate.
Assay [17] deals with SK-MEL-5 melanoma.
For assay [18], the system named is UACC-62 melanoma.
For assay [19], the system named is LOX IMVI melanoma.
Assay [20] has as its system SK-MEL-28 melanoma.

About 83,000 compounds went through this panel and 20% of them were active in at least one assay; those are over-represented in the sample as a whole.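 In brief: 96-well plates, 48 h treatment, single concentration, percent growth endpoint.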 Unmarked numbers belong to inactive results. Calls of active or inactive are those of the source. The calls were made as follows: active = growth percent below 10; inactive = the rest.

As for `O=C1C(=O)N(Cc2ccc(-c3ccccc3)cc2)c2ccc(OC(F)(F)F)cc21`, the growth in [1] was 36.4%; in [2] it was 16.1%; in assay [3] it was 62.2%; in [4], 44.9%; in assay [5] it was 76.9%; in [6] it was 49.5%. The growth is 41.4% in assay [7]; -8.58% (active) in assay [8]; 72.7% in [9]; 44.8% in [10]; 10.3% in [11]; 9.07% (active) in [12]. Also, the growth in assay [13] is 39.3%; in assay [14], 43.2%; in [15], 20.9%; in assay [16], 17.4%; in [17], 92.2%; in assay [18], 62.3%. Moreover, the growth was 20.1% in [19] and 82.7% in [20].

With `Nc1c(C(=O)Nc2ccccc2C(F)(F)F)sc2nc3c(cc12)CCC3`, the growth in assay [1] is 108%; in assay [2] it was 94.4%; in assay [3], 99.8%; in assay [4], 92%; in assay [5], 84.6%; in [6] it was 106%. In addition, the growth in [7] is 95.1%; in assay [8], 100%; in assay [9] it was 101%; in [10], 113%; in assay [11], 97.3%; in assay [12] it was 94.3%. The growth was 97.4% in [13]; 98.4% in assay [14]; 93.9% in assay [15]; 100% in [16]; 98.6% in [17]; 81% in assay [18]. In addition, the growth in assay [19] is 110%; in assay [20] it was 94.5%.

In the case of `C=CCn1c(C)nc2ccc(Nc3nc(Nc4ccc5nc(C)n(CC=C)c5c4)c4ccccc4n3)cc21`, the growth was -67.6% (active) in assay [1]; -43.5% (active) in assay [2]; -78.9% (active) in [3]; -78.8% (active) in [4]; -80.7% (active) in assay [5]; -32.4% (active) in assay [6]. For the same molecule, the growth in [7] was -67.5% (active); in [8], -93.8% (active); in assay [9], -87.6% (active); in assay [10], -88.4% (active); in assay [11] it was -51.7% (active); in [12] it was -96.7% (active). The growth in assay [13] is -95.2% (active); in [14], 30.6%; in assay [15], -94.2% (active); in [16], -47.8% (active); in assay [17], -94.2% (active); in [18], -87% (active). The growth in assay [19] was -88.6% (active); in assay [20] it was -96% (active).

With `Cc1nc2sc(C(=O)Nc3ccc(Br)cc3)c(N)c2cc1C(O)c1ccccc1` (stereo not given), the growth in [1] was 81.7%; in assay [2] it was 12.1%; in assay [3], 63.9%; in [4], 57.9%; in [5], 86.6%; in [6], 75.8%. Also, the growth in assay [7] is 69.5%; in assay [8], 66.7%; in assay [9], 61.8%; in [10], 38.9%; in assay [11] it was 34.7%; in [12], 36.7%. Also, the growth in [13] is 62.6%; in assay [14], 67.7%; in [15] it was 54%; in assay [16], 61.4%; in assay [17], 39.9%; in assay [18], 41.8%. Further, the growth in assay [19] was 61.3%; in assay [20], 67.8%.

Turning to `[O-]/[N+](=C\c1ccc(-n2cc(Cc3ccccc3Cc3cn(-c4ccc(/C=[N+](/[O-])c5ccccc5)cc4)nn3)nn2)cc1)c1ccccc1`, the growth in [1] was 106%; in [2], 86.6%; in [3], 102%; in assay [4], 103%; in assay [5] it was 116%; in [6], 92.8%. Also, the growth is 99.5% in assay [7]; 92.2% in assay [8]; 108% in [9]; 101% in assay [10]; 98.8% in [11]; 101% in assay [12]. Further, the growth in assay [13] was 91.9%; in assay [14], 96.7%; in assay [15], 107%; in assay [16], 103%; in assay [17] it was 105%; in assay [18] it was 94.7%. The growth in assay [19] is 87.9%; in assay [20] it was 110%.

For `C=CCN=c1sc2c(n1NC(=O)c1cc3ccc1CCc1ccc(cc1)CC3)C(=O)c1ccccc1C2=O`, the growth in assay [1] was -90.7% (active); in [2] it was -12.3% (active); in assay [3] it was -88.6% (active); in assay [4], -6.76% (active); in assay [5] it was -26.3% (active); in assay [6], 8.79% (active). Further, the growth in assay [7] was 69.2%; in [8] it was -98.3% (active); in assay [9], -72.6% (active); in [10], -93.9% (active); in assay [11] it was -68.3% (active); in [12], 26.1%. Besides, the growth was -94.6% (active) in [13]; 4.59% (active) in assay [14]; 0.221% (active) in assay [15]; 0.37% (active) in [16]; -98.5% (active) in assay [17]; -36% (active) in [18]. For the same molecule, the results for the growth in [19] and in [20] were -80.3% (active) and -35.4% (active), respectively.

Take `CC1(C)CC(=O)C2=C(C1)N(c1ccc(OC(F)(F)F)cc1)C(N)=C(C#N)C2c1ccc(Br)cc1F` (stereo not given): the growth was 96.5% in assay [1]; 75.5% in [2]; 46.8% in [3]; 61.2% in assay [4]; 42.9% in assay [5]; 36.6% in [6]. For the same molecule, the growth in assay [7] was 42.2%; in assay [8], 75%; in assay [9], 80.9%; in [10] it was 79.1%; in [11] it was 71.4%; in assay [12], 79.7%. Further, the growth in [13] was 54.1%; in assay [14], 34.4%; in assay [15] it was 56.2%; in [16] it was 51.9%; in [17] it was 92.9%; in [18], 78.5%. Moreover, the growth in assay [19] is 54.5%; in [20] it was 90.8%.
